# Data from PubChem BioAssay AID2551 (National Center for Advancing Translational Sciences (NCATS), 2010).
# Screen size: about 310,000 compounds; about 17,000 (5.5%) were called active. Another 11% or so got no clear call; they are omitted. The sample as a whole holds a higher share of actives than the screen did. Values without a mark were called inactive. Calls come from the whole dose curve; as a rule, active = well fitted inhibition curve with a large enough effect; inconclusive = small, poorly fitted or top-dose-only effect, or effect the other way; inactive = no such curve, though single readings can be large or run the other way.
# Target: Nuclear receptor ROR-gamma (Mus musculus) (UniProt P51450)
# Test: qHTS for inhibitors of ROR gamma transcriptional activity; note: nearly all actives have a fitted effect of over 60% in size
# Conditions: Drosophila S2 Gal4-RORgamma UAS-luciferase reporter, 20 h; series mostly up to 53.6 µM; activity change, negative = inhibition: at the top concentration
# Method in brief: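 Stably transfected Drosophila Schneider cells are the test system, with ROR gamma fused to Gal4 and luciferase under UAS control; luminescence is read after 20 hr of 700 uM copper sulfate induction at ambient temperature.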
# % is set by controls: 0 for no effect and ±100 for the full control effect; potency is the fitted concentration of half-maximal effect.
# Sequence of Nuclear receptor ROR-gamma (Mus musculus) (P51450 whole entry, looked up): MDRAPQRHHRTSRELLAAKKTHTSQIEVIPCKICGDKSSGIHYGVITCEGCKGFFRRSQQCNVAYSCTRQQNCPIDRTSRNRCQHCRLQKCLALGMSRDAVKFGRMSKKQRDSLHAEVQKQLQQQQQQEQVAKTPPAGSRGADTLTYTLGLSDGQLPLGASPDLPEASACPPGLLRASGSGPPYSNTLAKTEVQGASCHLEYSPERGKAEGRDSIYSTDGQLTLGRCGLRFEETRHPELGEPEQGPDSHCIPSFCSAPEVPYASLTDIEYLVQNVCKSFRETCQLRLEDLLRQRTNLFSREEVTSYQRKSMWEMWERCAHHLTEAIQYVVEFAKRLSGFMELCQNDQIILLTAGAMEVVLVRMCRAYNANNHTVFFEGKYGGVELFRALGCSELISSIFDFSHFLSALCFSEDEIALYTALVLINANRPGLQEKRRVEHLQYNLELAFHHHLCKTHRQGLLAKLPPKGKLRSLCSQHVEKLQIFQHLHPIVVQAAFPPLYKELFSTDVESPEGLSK
Structure (SMILES),"activity change, negative = inhibition",Potency
Cc1nn2c3ccccc3nc2n(C)c1=O,-32%,
CSc1ncccc1C(=O)Nc1ccc(C)cn1,7.85%,
CCOC(=O)C1(Cc2ccccc2C)CCCN(S(C)(=O)=O)C1 (configuration not stated),-2.12%,
O=C(NCc1ccccn1)Nc1ccc(F)cc1,9%,
CN(C)S(=O)(=O)c1cccc(NC(=S)NCc2ccc3c(c2)OCO3)c1,32.3%,
COc1cnc(-c2ccccn2)nc1Oc1ccc(C(C)(C)C)cc1,,5.62 µM (active)
S=c1[nH]nc(/C=C/c2ccccc2)o1,,12.6 µM (active)
O=C(NCc1ccc2c(c1)OCO2)c1cc(F)c(F)cc1Cl,-6.24% [at 1.91 µM],
Cc1ccc(/C=N/NC(=O)CSc2ccccn2)o1,15.4%,
COc1ccc(CCNC(=O)CCCCCNC(=O)N2CCn3c2nc2ccccc23)cc1OC,4.74%,
COc1cc(C(=O)N/C(=C\c2cn(C)c3ccccc23)C(=O)N2CCOCC2)cc(OC)c1OC,-8.8%,
CC(Sc1nnc(COc2ccccc2)n1-c1ccccc1)C(=O)O (configuration not stated),-6.73%,
COc1ccccc1CN1CCCC(N2CCN(c3ccc(F)cc3)CC2)C1 (configuration not stated),-1.98%,
Cc1cccc(OCCNC(=S)NC(=O)c2cccnc2)c1,,10 µM (active)
C/C(=N\NC(=O)CCn1nc(C)cc1C)C(C)(C)C,,11.2 µM (active)
Cc1cccc(-n2c(C)cc(/C=N/NC(N)=S)c2C)c1,,3.55 µM (active)
COc1ccc(C/C(C)=N/NC(=O)c2ccncc2)cc1,-26.7%,
CCn1c2ccccc2c2cc(NC(=S)N3CCOCC3)ccc21,,3.16 µM (active)
O=C(c1cncc(Br)c1)N1CCN(c2ccc([N+](=O)[O-])cc2)CC1,34.5%,
C=CCN1CN(S(=O)(=O)c2ccc(OC)cc2)c2nc3ccccc3nc21,14.6%,
Cc1ccc(/C=N/NC(=O)CNC(=O)COc2ccccc2)o1,14.7%,
O=C1NC(=O)C(c2ccc(Cl)cc2)N1 (configuration not stated),1.34%,
CS(=O)(=O)N(CC(=O)Nc1ccc(F)cc1)C1CCCCC1,-10.2%,
COc1cc2cc(C(=O)N/N=C/c3cccc(OC)c3OC)[nH]c2cc1OC,21.4%,

Structure (SMILES),"activity change, negative = inhibition",Potency
Cc1ccc(CNCc2ccc3c(c2)OCO3)c(C)c1,-34.2%,
COC(=O)NNC1=CC(=O)CC(C)(C)C1,-9.78%,
Cc1nnc(NC(=O)CSc2nccn2-c2cccc(C)c2C)s1,,10 µM (active)
CC(=O)c1ccc(N2CCN(C(=O)CCc3ccccc3)CC2)cc1,23.9%,
CC(=O)Nc1ccc(OCC(=O)NCc2ccc(C)cc2)cc1,12.2%,
CS(=O)(=O)c1sc(C(=O)NC(=S)Nc2ccc(OC(F)(F)F)cc2)c2c1C=CCC2,,7.08 µM (active)
COc1ccc(OC)c(-c2csc(-c3cccs3)n2)c1,2.01%,
CC(=O)NN1C(=O)c2ccccc2NC1c1ccccc1 (configuration not stated),1.65%,
O=S(=O)(c1ccc(Br)cc1)c1nc(-c2ccccc2)oc1N1CCOCC1,18.9%,
COc1cccc2c(N/N=C/c3ccco3)cc(C)nc12,-25.1%,
Cc1ccc(-c2csc(N3CCN(c4cc5c(cc4Cl)nc(-c4ccncc4)n5CCOCCO)CC3)n2)cc1,-30.6%,
COc1ccc(-c2nc(CS(=O)(=O)CC(=O)NCc3cccc(Br)c3)c(C)o2)cc1,-4.95%,
N#CNC1=NCN(CCc2ccccc2)CN1,-13.1%,
CC(=O)N1c2ccc(S(=O)(=O)NCCC(=O)N(C)C3CCCCC3)cc2CC1C (configuration not stated),7.64%,
O=C(NNC(=O)c1ccco1)Nc1ccccc1,6.3%,
COc1ccc(CNC(=O)C2CCN(S(=O)(=O)c3ccc(SC)cc3)CC2)cc1,31.9%,
COc1ccc2nc(Nc3nc(-c4cc5ccccc5oc4=O)cs3)sc2c1,,7.08 µM (active)
COc1ccc(C2=NN(c3nc4ccccc4s3)C(=O)C2)cc1,,5.62 µM (active)
COc1ccc(-n2nnnc2SCC(=O)Nc2ccccc2)cc1,44.6%,
Cc1ccc(-c2ccc(/C=C(\C#N)C(N)=S)o2)c([N+](=O)[O-])c1,,11.2 µM (active)
Cc1ccc2c(c1)N(C(=O)CCC(=O)NCc1cccnc1)CCO2,2.85%,
O=C(/C=C/c1ccccc1)c1ccccc1O,-1.98%,
O=C(NCc1ccccc1)C(c1ccccc1)N(C(=O)c1csnn1)c1ccc(F)cc1 (configuration not stated),-15.3%,
COc1ccc(CNS(=O)(=O)c2cc(-c3cc(C)no3)ccc2C(C)C)cc1,31.8%,

Structure (SMILES),"activity change, negative = inhibition",Potency
CCOC(=O)N1CCN(Cc2nc(N)nc(Nc3ccc(C)cc3)n2)CC1,-14.9%,
COc1cccc(CNC(=O)CN(C)S(=O)(=O)c2ccc3c(c2)c(=O)n(C)c(=O)n3C)c1,-14.9%,
Cc1c(NC(=O)CSc2cccc3cccnc23)c(=O)n(-c2ccccc2)n1C,,7.94 µM (active)
CC1Cc2ccccc2N1C(=O)c1cc2sccc2n1Cc1ccccc1 (configuration not stated),27.1%,
COc1ccc(N2CCC(CNC(=S)Nc3c(C)cccc3C)C2)cc1 (configuration not stated),,0.891 µM (active)
N#Cc1ccc(Oc2cc(C(F)(F)F)nc(-c3ccccn3)n2)cc1,6.67%,
O=C(C1CCCO1)N1CCN(C(=S)Nc2cccc(Cl)c2)CC1 (configuration not stated),-2.03%,
O=C(NCc1ccc(F)cc1)C1CCN(C(=O)Nc2ccc(F)cc2)CC1,12.7%,
CCOC(=O)c1c(C)c(C(=O)NCCc2ccc(S(N)(=O)=O)cc2)c(C)n1CC,-16.7%,
CN(C(=O)CC1C(=O)NCCN1Cc1ccc(F)cc1Cl)C1CCCCC1 (configuration not stated),,11.2 µM (active)
Cc1ccc(/C=N/NC(=S)NC2CCCCC2)o1,,0.251 µM (active)
Cn1c(=O)c(=O)n(C)c2cc(S(=O)(=O)CCC(=O)N3CCCCC3)ccc21,-3.07%,
C=CCn1c(C23CC4CC(CC(C4)C2)C3)n[nH]c1=S,,2.82 µM (active)
CC1=NN(C(N)=S)C(=O)C1N=Nc1cc(Cl)ccc1Cl (configuration not stated),,1.41 µM (active)
O=C(CN1CCC(O)(c2cccc(C(F)(F)F)c2)CC1)NCCc1ccccc1,0.0393%,
Cc1ccccc1N1CC(C(=O)Nc2ccc3c(c2)OCO3)CC1=O (configuration not stated),19.2%,
CC(=O)NCCC(=O)Nc1cc(S(=O)(=O)N2CCOCC2)ccc1N1CCOCC1,32.6%,
COCCNC(=O)c1ccc(Cn2c(SCC(=O)NCC3CCCO3)nc3ccc(Br)cc3c2=O)cc1 (configuration not stated),5.53%,
CCOC(=O)CNC(=O)CSc1nnc(COc2ccc(Cl)cc2)n1CC,,7.94 µM (active)
CC(=O)NC(=S)Nc1ccc(NC(=O)c2cccnc2)cc1,28.8%,
COC(=O)c1c(NC(=O)c2ccc(S(=O)(=O)N3CCOCC3)cc2)sc2c1CCN(C(C)C)C2,-7.46%,
COc1ccc2nc(Nc3nc4ccc(NC(C)=O)cc4s3)sc2c1,,2.82 µM (active)
COc1ccc(CS(=O)/C(Cl)=C(/Cl)C(=O)Nc2ccc(OC)nc2)cc1 (configuration not stated),,1.12 µM (active)
Cc1ccc(/C=N/NC(=O)Cn2ccc(C(F)(F)F)n2)o1,0.733%,

Structure (SMILES),"activity change, negative = inhibition",Potency
O=C(N/N=C/c1ccc(O)c2ccccc12)c1cccnc1,-14%,
COc1cc(C(=O)NC2CCN(Cc3ccccc3)CC2)cc(Cl)c1OC(C)C,-13.7%,
CCCCN(CC)C(=O)C1CCCN(S(=O)(=O)c2cccc3nsnc23)C1 (configuration not stated),3.5%,
Cc1ccc(N(Cc2cc3ccccc3[nH]c2=O)C(=O)c2cccs2)cc1,15.8%,
COc1cccc(NC(=S)NCCCN2CCOCC2)c1,-6.97%,
O=C(c1ccc(Cl)c(S(=O)(=O)N2CCCCC2)c1)N1CCCCCC1,3.79%,
Cn1c2c(c(=O)n(C)c1=O)CN(Cc1ccco1)CN2,0%,
Cc1ccc2c(c1)C(c1ccccc1)N(C(=O)c1ccc(F)cc1)CC(=O)N2 (configuration not stated),11.4%,
COC(=O)c1cc(-c2cccs2)nc2ccccc12,0.58%,
COC(=O)c1ccc(CSc2ccccc2C)o1,23.7%,
Cc1ccc(F)c(NC(=O)CCOc2ccccc2C)c1,-20.8%,
COc1ccc(C(=O)NC2CC2)cc1OC1CCN(Cc2cnn(C)c2)CC1,-7.77%,
CNC(=S)N1N=C(c2ccccc2)CC1c1ccc(Br)cc1 (configuration not stated),,11.2 µM (active)
Cc1nn(-c2ccccn2)c2c1C(c1ccncc1)C1=C(CC(C)(C)CC1=O)N2 (configuration not stated),-24.6%,
CN(C(=O)COC(=O)CNC(=O)C12CC3CC(CC(C3)C1)C2)c1ccccc1,-18.9%,
Cc1nnc(SCC(=O)N/N=C/c2cn(-c3ccccc3)nc2-c2ccc(F)cc2)n1-c1ccccc1,-1.76%,
Cc1ccc(C)c(C(C)NC(=O)C2CCCO2)c1 (configuration not stated),-25%,
c1ccc2sc(NN=C3CCCC3)nc2c1,,7.94 µM (active)
CC1CC(C)CN(S(=O)(=O)c2cccc3nonc23)C1 (configuration not stated),-6.89%,
Cc1ccc(-c2cc(C(=O)N/N=C/C=C/c3ccccc3)n[nH]2)o1,,7.08 µM (active)
Cc1ccc2c(c1)N(CC(=O)N1CCC(O)CC1)C(=O)CO2,-19.4%,
O=C(Nc1cccc(Cl)c1N1CCOCC1)c1cccnc1,-5.72%,
CCOc1ccccc1NS(=O)(=O)c1c[nH]c(C(=O)OC)c1,-1.36%,
N#Cc1ccccc1S(=O)(=O)N1CCN(C(=O)c2cc(-c3ccccc3)nn2-c2ccccc2)CC1,-11.5%,

Structure (SMILES),"activity change, negative = inhibition",Potency
O=c1c(-c2ccccc2Cl)c[nH]n1-c1ccccc1,34.3%,
C=CCn1cnc2scc(-c3ccccc3)c2c1=O,16%,
CC(=O)Nc1ccc(S(=O)(=O)Nc2cc(C)cn(Cc3ccc(C)cc3)c2=O)cc1,0%,
Cc1cc(=O)oc2cc(OCC(=O)N3CCN(c4ccc(F)cc4)CC3)c(Cl)cc12,-6.12%,
O=C(Cc1cc(=O)[nH][nH]1)N/N=C/c1ccccc1[N+](=O)[O-],7.28%,
N#Cc1cccc(-c2nc3cnc(N4CCNCC4)nc3n(C3CC3)c2=O)c1,,12.6 µM (active)
O=C(c1c(F)cccc1Cl)N1CCN(c2ccccn2)CC1,-15.7%,
C=CCN1C(=O)C2(OCCCO2)c2cccc(Cl)c21,8.79%,
CN(C)Cc1c(C(=O)N/N=C/c2ccccc2OCc2ccc(F)cc2)nnn1-c1nonc1N,-4.75%,
CC(=O)c1ccc(NC(=S)NC(=O)CC(C)C)cc1,,12.6 µM (active)
C=C(C)COc1ccc(-c2n[nH]c(C)c2-c2ccccc2OC)c(O)c1,,14.1 µM (active)
Cc1ccc(C(=O)OCC(=O)NC(=O)Cc2ccccc2)c(O)c1,-14.9%,
COc1ccc(-c2cn[nH]c2-c2ccc(OC)cc2)cc1,-17.9%,
Cc1ccc(-n2nc3c(=O)n(C(C)C(=O)NCc4ccc5c(c4)OCO5)nc(C)c3c2C)cc1 (configuration not stated),26.2%,
Cc1cc(=O)oc(C)c1C(=O)N1CCCCC1,1.13%,
CCOC(=O)c1c(NC(=S)Nc2ccccc2C)sc2c1CCC2,,3.55 µM (active)
O=C1CN(C(=O)c2ccccc2F)C(c2ccc(F)cc2)c2cc(F)ccc2N1 (configuration not stated),24.6%,
O=C(CCCN1C(=O)/C(=C\c2ccccc2)SC1=S)Nc1ccccc1O,-38.6%,
O=Cc1c(NCCCN2CCCC2=O)c2ccccc2[nH]c1=O,-8.89%,
O=C(NC1CCCC1)C(=O)c1c[nH]c2ccccc12,-36.6%,
CCN(CC(=O)NCCCN1CCOCC1)S(=O)(=O)c1cc(Cl)ccc1Cl,-8.84%,
